The panel holds about 83,000 compounds, 20% with a hit somewhere; the sample as a whole holds those more often.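 Plates (96-well) were seeded with cells, treated with compound at one concentration, and incubated for 48 hours before percent growth was determined.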 Unmarked numbers belong to inactive results. Calls of active or inactive are those of the source.
The compounds below were run on NCI-H322M lung (assay: NCI-60 one-dose screen, 48 h (100 = growth as untreated, 0 = no growth, -100 = all killed)). Details: 10 µM unless noted.
Protocol: Growth inhibition of the NCI-H322M human Non-Small Cell Lung tumor cell line is measured as a screen for anti-cancer activity. Cells are grown in 96 well plates and exposed to the test compound for 48 hours. Compounds are tested at a single concentration, which is 10^-5 M for most compounds. The reported endpoint is percent growth (GI% or GIPRCNT), where numbers from 0 - 100% represent growth inhibition, and numbers from -100% - 0 represent cell death. For example, a value of 40 represents 60% growth inhibition. A value of 0 means no net growth occurred over the course of the experiment. A value of -40 indicates 40% of cells at the beginning of the experiment died by the end of the experiment. A value of -100 means all cells are dead at the end of the experiment.
NCI-60 Human Tumor Cell Lines Screen was performed using the standard one-dose NCI protocol, which is described in more detail at https://dtp.cancer.gov/discovery_development/nci-60/default.htm.
Compounds with GIPRCNT values below 10 were considered active. Activity score was based on GIPRCNT using the following formula: […]
Score is 0 for GIPRCNT values of 100 or above, 50 for GIPRCNT values of 0, and 100 for GIPRCNT values of -100.

SMILES	growth
COc1ccc(N(Cc2cc(OC)c(OC)c(OC)c2)C2OC(=O)c3ccccc32)cc1 (stereo not given)	52.4%
CCCCN(CCCC)Cc1c(C)[nH]c2cc(OC)ccc2c1=O	113%
O=C(O)c1ccc(=O)[nH]n1	117%
CCOC(=O)c1cnc2ccc(Br)cc2c1Nc1cccc(S(=O)(=O)NC)c1	98.3%
COc1ccc(C(=O)c2sc3nc4c(cc3c2N)CCCC4)cc1OC	86.8%
CCCCCCNC(=O)Oc1ccc(/C(=C(\C)c2ccccc2)c2ccc(OCCN(CC)CC)cc2)cc1	90%
OC(c1cc(-c2ccccc2)nc2ccc(Cl)cc12)C1CCCCN1 (stereo not given)	41.8%
CCOC(=O)Cc1cnn(C)c1NC(=O)c1ccc(Cl)cc1NC(C)=O	79.1%
CSc1[nH]c2ncnc(N)c2c1C#N	82.9%
O=c1cc(-c2ccccc2)[nH]c2ccccc12	55.4%
CCOC(=O)c1c2ncccc2n2c(=O)n(-c3ccc(Cl)cc3)nnc12	67.1%
Cc1ccc(Nc2c(C(N)=O)cnc3ccc(-c4csc(N)n4)cc23)cc1	108%
NC(=S)N/N=C/c1ccc(OCc2ccccc2)cc1	79.9%
COc1ccc(-c2cc(NC(=O)Nc3ccc(O)cc3)no2)cc1	66.8%
Cc1ccc2c(c1)n([O-])c1cc(Cl)ccc1[n+]2=O	115%
CS(=O)(=O)c1c(Nc2ccccc2)n[nH]c1N	103%
Clc1ccc(-c2nnc(COc3ccccc3Cl)o2)cc1	76.9%
C=C(C[n+]1ccccc1)[C@@H]1CC[C@]2(C(=O)OC)CC[C@]3(C)[C@H](CC[C@@H]4[C@@]5(C)CC[C@H](O)C(C)(C)[C@@H]5CC[C@]43C)[C@@H]12	101%
CSc1ccc(N=C=C(c2ccccc2)c2ccccc2)cc1	107%
Cn1c(=O)c2[nH]c(C(O)C(O)C(O)C(O)CO)nc2n(C)c1=O (stereo not given)	93.7%

SMILES	growth
CC[n+]1ccc2c(c1)C(=O)c1nccc3c1c-2nc1ccccc13	-16.3% (active)
NS(=O)(=O)N(c1cc(C(F)(F)F)cc(C(F)(F)F)c1)C1CCN(Cc2ccc(F)cc2)CC1	81.7%
COc1ccc(/C=C2\CN(C(=O)CCN3CCC(=NO)CC3)C/C(=C\c3ccc(OC)cc3)C2=O)cc1	17.8%
C[C@H](CCC(=O)O)[C@H]1CC[C@H]2[C@@H]3CC[C@@H]4/C(=C\c5ccco5)C(=O)/C(=C\c5ccco5)C[C@]4(C)[C@H]3CC[C@]12C	95.6%
CCOC(=O)C(=Cc1ccccc1F)C(=O)OCC	94%
Nc1cccc(NC(=O)C(=O)Nc2cccc(N)c2)c1	109%
Cn1c2ccccc2c2c3c(c4c5ccccc5[nH]c4c21)C(=O)N(N)C3=O	85.1%
Cc1ccc(NC(=O)c2sc3nc4c(cc3c2N)C(=O)CCC4)cc1C	42.5%
CCOC(=O)c1cnc2ccc(OC)cc2c1Nc1cccc(S(=O)(=O)NC)c1	99.8%
Clc1cccc(Nc2nc(Nc3cnc4ccccc4c3)c3[nH]cnc3n2)c1	89.1%
COc1ccc(-n2c(C)nc3c(c(C)nn3-c3ccccc3)c2=O)cc1	49.9%
COc1ccc(/C=C2\N=C3SC=C(N)N3C2=O)cc1	46.6%
O=C1Nc2ccccc2C12CC(c1ccccc1)=NN2 (stereo not given)	66.3%
COc1cc(NCCCCCN=C(N)NC(N)=NC(C)C)c2ncccc2c1	50.7%
c1ccc(-c2nc(N3CCOCC3)c3c4c(sc3n2)CCCCC4)nc1	67.3%
COc1cnc2c(c1)C(=O)c1c-2n(CCCN2CCN(C)CC2)c(=O)c2cc([N+](=O)[O-])ccc12	-56.9% (active)
O=c1[nH]c(-c2ccccn2)nc2sc3c(c12)CCCCC3	48.5%
COC(=O)C12C3C(=O)N(c4ccc(OC)cc4)C(=O)C3C(c3cn(-c4ccccc4)nc3C)N1[C@H](c1cn(-c3ccccc3)nc1C)[C@@H]1C(=O)N(c3ccc(OC)cc3)C(=O)[C@@H]12 (stereo not given in full)	112%
O=C(NCc1cccc(C(F)(F)F)c1)[C@H](CCC(=O)N1CCN(C2CCCCC2)CC1)N1C(=O)[C@@H](N2C(=O)OC[C@@H]2c2ccccc2)[C@H]1/C(Cl)=C/c1ccccc1	36.4%
CC(C)[C@H]1COC(=O)N1[C@@H]1C(=O)N([C@@H](CCC(=O)N2CCN(C3CCCC3)CC2)C(=O)N[C@@H]2CCCc3ccccc32)[C@@H]1/C=C/c1cccc(Br)c1	39.3%
